Results on 20 molecules are retold here after ChEMBL document CHEMBL3988442, “University of Dundee, Small-Polar-MMV Screening Library” (2021).

In this assay the target is AMP-activated protein kinase, AMPK (Homo sapiens) (UniProt P54646+O43741+P54619+Q9UGJ0+Q9Y478+Q13131+Q9UGI9). Briefly: AMP-dependent Kinase enzyme assay. An in vitro enzyme assay that detects ADP turnover that is directly proportional to AMPK activity. This uses naive AMPK that is activated during the assay with MK-8722. The assay is classed as functional. Also on record: scale not given: direction of the effect not stated beside the values. The following applies: 30 µM.
In the case of `C[C@@H]1CN(CC(=O)NCc2ccccn2)C[C@]1(C)O`, the Percent Effect turned out to be 8.43%.
Take `CC(C)Cn1nc(-c2ccc(C(=O)O)cc2)cc1-c1ccc(F)cc1`: the Percent Effect was 22.7%.
Consider `c1csc(N2CCN(c3ncnc4sccc34)CC2)n1`, for which the Percent Effect was 18.5%.
With `O=C(NCc1ccc(OCC2CC2)nc1)C1COc2ccccc2O1` (stereo not given), the Percent Effect is -1.03%.
`CN(C)S(=O)(=O)N1CCOC(c2cccc(-c3cncnc3)n2)C1` (stereo not given): the Percent Effect is 9.99%.
On to `NC(=O)[C@@H]1Cc2ccccc2N1C(=O)C1CC(c2ccccc2)=NO1` (stereo not given in full), for which the Percent Effect worked out at 11.5%.
The same measure for `COCCC(=O)N(C)CCC1=CCN(C)CC1`: -12.9%.
With `Cc1ccccc1C(=O)NC[C@@H]1CCN(C(=O)CN2CCCC2)C[C@H]1O`, the Percent Effect was -0.0834%.
Consider `COc1ccccc1C(C)(C)NC(=O)Nc1ccc(F)c(C(N)=O)c1`, for which the Percent Effect was -5.46%.
`COCCNC(=O)N1CCOCC1c1c(C)nn(C)c1C` (stereo not given): the Percent Effect is -0.499%.
`COCCCS(=O)(=O)N1CCN(Cc2cccn2C)CC1`: the Percent Effect was determined as 2.25%.
`CN(CCCc1cnn(C)c1)Cc1cc2n(n1)CCCN(C)C2`: the Percent Effect was -6.92%.
For the molecule `CC(C)c1nn(C)cc1CNCc1ccnc(N(C)C)c1`, the Percent Effect is -4.28%.
As to `c1cnc(N2CCC(OCC3CCCCO3)CC2)nc1` (stereo not given), the Percent Effect stood at 2.8%.
`COc1ccccc1CN(Cc1nc(Cc2ccccc2)no1)C1CC1`: the Percent Effect is 12.8%.
On to `Cn1c(CN2CC[C@](C)(O)C(C)(C)C2)cc2ccccc21`, for which the Percent Effect is 12.4%.
In the case of `CC(C)(C)NC(=O)CNc1ncccn1`, the Percent Effect amounted to 91.2%.
For the molecule `CS(=O)(=O)c1ccc(CNC(=O)NCc2cc[nH]n2)cc1`, the Percent Effect is -5.06%.
Then `Cc1cnn(C2CCCN(C(=O)c3cc(-c4cccs4)n[nH]3)C2)c1` (stereo not given), with -1.86%; and `N#Cc1cccnc1NCCc1cc(F)cc2c1OCOC2`, with 22.2%.
